HCV inh: HCV inhibition; Potency, µM (series often up to 41.8 µM), inactives show top-dose activity change, negative = inhibition, actives largely listed as inhibitors; Huh7.5.1 HCVcc-Cre infection, luciferase reporter, 44 h; AID 651820; hit rate 3.4% among 340,000; note: potency is the fitted concentration of half-maximal effect; % is set by controls: 0 for no effect and ±100 for the full control effect
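Antiviral activity was scored by luciferase reporter output from cells infected with HCVcc-Cre (~0.5 moi) in presence of compound, 44 h infection period, cells seeded 1,000/well 4 h prior.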
Sm TGR inh: inhibitors of Schistosoma mansoni thioredoxin glutathione reductase. Q962Y6. purified TGR, DTNB reduction, TNB absorbance 405 nm. Potency, µM (highest dose often 114 µM), for the others: at the highest dose activity change, negative = inhibition, hits mostly inhibitors. hit rate 3% among 360,000. AID 485364; note: potency is the fitted concentration of half-maximal effect; % is set by controls: 0 for no effect and ±100 for the full control effect; nearly all actives have a fitted effect of over 60% in size
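TGR 20 nM + NADPH 100 uM (dispensed conc.), cpd preinc 15 min RT; start with NADPH (500 uM addition) then DTNB (15 mM addition). Kinetic TNB absorbance, 405 nm filter. Four-parameter Hill fit across titration.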
SARS PLpro yeast: blocks SARS-CoV papain-like protease in a yeast assay; S. cerevisiae expressing SARS-CoV PLpro, growth rescue; Potency, µM (top dose mostly 32.9 µM), without a hit: at the top dose activity, positive = growth rescue, actives largely listed as activators; hit rate 0.19% among 330,000; AID 485353; calls by dose curve; note: potency is the fitted concentration of half-maximal effect; 0% is about no effect; nearly all actives have a fitted effect of over 55% in size
Pf growth 48h: inhibits P. falciparum growth in the first generation, 48 h; P. falciparum luciferase growth in erythrocytes, 48 h; Potency, µM (highest dose often 28.7 µM), for inactives: at the top dose activity change, negative = inhibition, hits mostly inhibitors; hit rate 5.9% among 310,000; AID 504832; note: potency is the fitted concentration of half-maximal effect; % is set by controls: 0 for no effect and ±100 for the full control effect
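Parasite viability was followed by luminescence of a genomically integrated firefly luciferase. Cultures held 0.1% parasitemia at 2% hematocrit (final), incubated under 5% CO2 at 37 C.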
HCMV inh: inhibitors of human cytomegalovirus. HFF cells, HCMV-luciferase reporter, 72 h; hits give low values. activity change, negative = inhibition, % at 57.5 µM. hit rate 4.5% among 410,000; in the data active = activity change below about -60%; inconclusive = no clear call, values can overlap the other calls; inactive = above about -39%; note: % is set by controls: 0 for no effect and ±100 for the full control effect
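Two compound doses tested in HFFs infected with HCMV-luciferase, MOI 1 PFU/cell, 72 h at 37C. Lysate luminescence read with OneGlo; data normalized against buffer-only and 10uM Salinomycin inhibitor controls.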
Pf growth 96h: P. falciparum growth inhibition at 96 hours; P. falciparum luciferase reporter growth, 96 h; Potency, µM (top dose mostly 28.7 µM), for inactives: top-dose activity change, negative = inhibition, most hits filed as inhibitors; hit rate 6.9% among 320,000; note: potency is the fitted concentration of half-maximal effect; % is set by controls: 0 for no effect and ±100 for the full control effect
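Delayed-death screen, second-generation endpoint: infected erythrocytes, 2% hematocrit, 0.05% parasitemia final; 96 hours at 37 C, 5% CO2; luciferase detection reagent; luminescence decrease equals reduced growth.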
Active calls of the source: *; u = inconclusive; x = not tested or not shown; [ ] = another dose, or the depositor's remark. Compounds with a hit are over-represented: about 15% of the library has one in this group of screens. Unless noted, calls come from the whole dose curve; as a rule, active = well fitted curve in the direction sought with a large enough effect; inconclusive = small, poorly fitted or top-dose-only effect, or another doubt; inactive = no such curve, though single readings can be large; an effect the other way counts as inactive or inconclusive.

SMILES | HCV inh | Sm TGR inh | SARS PLpro yeast | Pf growth 48h | HCMV inh | Pf growth 96h
COc1ccc(CC(=O)NNC(=O)CCC(=O)Nc2cc(C)ccc2C)cc1 | -9% | x | -2% | -2% | -104* | 23%
COc1ccccc1-c1cn(S(=O)(=O)c2ccc(F)cc2)nc1N | 10µM* | -4% | -4% | u | u | x
CCCCn1c(=O)c2c(nc3n2CCCN3Cc2ccccc2)n(C)c1=O | -9% | 11% | 3% | 5.2µM* | -19 | u
N#Cc1ccccc1Cn1c(=O)n(CCCC(=O)NCc2ccccc2Cl)c(=O)c2ccccc21 | x | -7% | x | x | 26 | x
CC(C)N(C(=O)[C@H]1C[C@H](CC(=O)NCC23CC4CC(CC(C4)C2)C3)C(=O)N2CCc3c([nH]c4cc(-c5ccco5)ccc34)[C@]12C)C(C)C | 4% | x | -4% | x | -21 | x
CCCN(c1ccccc1F)S(=O)(=O)c1cc(-c2cc(C)no2)ccc1C | x | 5% | x | x | -14 | x
Cc1cc([N+](=O)[O-])nn1CCCC(=O)NC1CCCCC1 | 16% | -8% | 3% | 12% | -31 | 10%
Cc1ccc(OCCNC(=O)C(=O)NCc2ccco2)cc1 | -4% | x | -1% | 19% | -29 | 19%
CCOc1ccc(-c2cc(C(=O)NC3CCCCC3)[nH]n2)c(C)c1 | x | x | x | x | 38 | x
CC(=O)N1CCC(N2CCCC(C(=O)c3cccc(Cl)c3)C2)CC1 (stereo not given) | -20% | 0%[57.1 µM] | 0% | 1% | -16 | u
CCOC(=O)c1sc2nc(CC(=O)OC)nc(NCCN(CC)CC)c2c1C | 11µM* | -16% | 7%[6.58 µM] | x | -31 | u
COc1ccc([N+](=O)[O-])cc1NC(=S)NC(NC(=O)Cc1ccc(OC)c(OC)c1)C(Cl)(Cl)Cl (stereo not given) | 7.9µM* | 6% | 0% | u | 14 | 0%
CCOc1cc(/C=N/NC(=O)c2ccc(CN3CCOCC3)cc2)ccc1OCc1ccccc1 | u | -6% | -1% | u | -73* | u
CC[N+]12CCC(CC1)C(=C(c1ccccc1)c1ccccc1)C2 | 3% | -4% | -1% | 27% | -61* | u
Cc1c(-c2ccccc2)[n+](=O)c(-c2ccc(Cl)cc2)c(C)n1[O-] | 1% | x | 0% | -3% | -39 | u
S=C(Nc1cccc2ccccc12)Nc1cccc2ccccc12 | -23% | x | x | x | 91 | x
O=C(Nc1ccc(OCc2cc(=O)n3c4c(sc3n2)CCCC4)cc1)c1cccc(F)c1 | x | -8% | x | x | -1 | x
CC(=NNC(=S)N(Cc1ccccn1)Cc1ccccn1)c1cnccn1 | u | x | x | x | -98* | x
O=[N+]([O-])c1cc(S(=O)(=O)Nc2ccccc2)ccc1N1CCN(c2ccccc2)CC1 | 13µM* | -1% | -5% | u | -32 | u
COc1ccccc1-c1ccc(SCC(=O)NCCc2ccccc2)nn1 | -16% | 3% | 1% | -17% | -13 | u
COc1ccc(-c2noc(CCC(=O)Nc3ccccc3Cl)n2)cc1OC | x | -7% | x | x | -17 | x
O=C(N/N=C/c1cccnc1)c1ccccc1OCc1ccc(Br)cc1 | u | 5% | -1% | 9.3µM* | u | 3%
COc1ccc(NS(=O)(=O)NC(=O)c2c[nH]c3ccccc23)cc1 | 0% | -4% | 1% | 3% | -25 | 39%
C/C(=C\c1ccccc1)CN1CCN(C)CC1 | -9% | -31% | 7% | -14% | 12 | 0.052µM*
CN1CCN(c2nc3c(c(=O)[nH]c(=O)n3C)n2Cc2ccccc2)CC1 | 14% | -6% | 3% | 5% | 4 | 0.59µM*
SMILES | HCV inh | Sm TGR inh | SARS PLpro yeast | Pf growth 48h | HCMV inh | Pf growth 96h
Cc1ccc(Cl)cc1NC(=O)c1ccc(CSc2nnnn2C)cc1 | u | -29% | -4% | 1% | -61* | x
COC(=O)C1=C(c2cccc(OCc3ccccc3)c2)C[C@@H]2CC[C@H]1N2C(=O)NCCOc1ccccc1 | u | 2% | 1% | 9.3µM* | -20 | u
CCOc1ccc(-c2nc(Cn3c(=O)cc(-c4ccccc4)c4c(C)nn(C)c43)c(C)o2)cc1 | x | 12% | x | x | 14 | x
Cc1ccc2nc(Cl)c3nnnn3c2c1 | u | 1.4µM* | -25% | -10% | x | 14%
Cn1c(Cc2cccs2)nnc1SCC(=O)Nc1ccc(C(N)=O)cc1 | 3% | 1% | -1% | 1% | 20 | u
Cc1ccc(S(=O)(=O)NCC(=O)N(CC(=O)NC2CCCC2)c2ccc3c(c2)OCCO3)cc1 | 2% | 1% | 7% | u | 40 | 17%
COc1ccc(C2CC(c3ccccc3OC(=O)/C=C/c3ccccc3)=NN2C(C)=O)cc1 (stereo not given) | u | 12% | 0% | 2% | 12 | 10%
COc1ccc(C2CC(=O)C(CS(=O)(=O)c3ccccc3)C(=O)C2)cc1 (stereo not given) | 18% | 1µM* | 1% | 11% | u | 124%
COc1ccc(-n2ncc3c2CC(C)(C)CC3NC(=O)CN2CCOC2=O)cc1 (stereo not given) | u | 0% | -2% | 18% | -17 | u
COc1ccccc1NC(=O)CSc1nnc(-c2ccco2)o1 | 13% | 4% | 1% | 32% | 34 | 115%
Fc1ccc(Cn2nnnc2CN2CCC(n3nnc4cc(C(F)(F)F)ccc43)CC2)cc1 | u | 1% | 1% | u | -26 | u
COc1ccc(NC(=O)Cc2ccc(Cl)cc2)cc1NC(=O)c1ccco1 | 10µM* | -1% | -13% | x | -86* | 28%
CCN(CC)S(=O)(=O)c1ccc(OC)c(NC(=O)CCS(=O)(=O)Cc2ccccc2)c1 | -2% | -1% | 0% | 24% | -69* | -16%
CCCS(=O)(=O)N1CCCC(C(=O)NCCCN2CCN(c3cccc(Cl)c3)CC2)C1 (stereo not given) | u | -6% | 5% | -6% | 11 | u
N#CC1(c2ccccc2)CCN(S(=O)(=O)c2ccc(OC(F)(F)F)cc2)CC1 | -20% | 0% | -3% | -26% | -19 | u
COc1cc(OC)c(N(C)C(=O)c2cc3c(s2)-c2ccccc2S(=O)(=O)C3)cc1Cl | 22µM* | x | x | x | -32 | x
O=C(NCCCN1CCOCC1)C(Sc1ccccc1)c1ccccc1 (stereo not given) | 7% | 3% | 4% | -10% | -4 | 7.4µM*
C=C(C)C(=O)Nc1cccc(C2=NOC3(C2)C[C@H](C(N)=O)N(C(=O)COc2ccc(Cl)cc2)C3)c1 (stereo not given in full) | -24% | -10% | 2% | u | 13 | u
Cc1csc(NC(=O)CSc2nnc(NC(=O)NC(C)(C)C)s2)n1 | 7% | 0% | 3% | -47% | 0 | u
